# Screening results deposited in PubChem BioAssay by several laboratories.
# CCHF vOTU inh: blocks the CCHF virus ovarian tumor domain protease; CCHFV vOTU protease, Pep-AMC fluorescence; inhibition, % at 11.5 µM; actives 0.55% (n = 370,000); AID 651958; also: 0% = vehicle wells with enzyme and 100% = no enzyme wells
# Mtb bLac sens: beta-lactam sensitization of Mtb H37Rv | M. tuberculosis H37Rv growth with meropenem, percent inhibition | inhibition, % at 25 µM | actives 0.27% (n = 330,000) | AID 434955; call rule not given here;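 also: growth measured after seven days incubation then overnight dye step; 0% = bacteria only wells and 100% = bacteria with antibiotic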
# GDH-TPI counter: inhibits GDH-TPI coupling enzymes, artifact for Mtb FBA screen; GDH-TPI coupled enzyme counterscreen, NADH absorbance; inhibition, % at 4.8 µM; actives 1.2% (n = 360,000);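 also: 0% = DMSO wells and 100% = wells lacking the enzyme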
# MazF activator: MazEF (E. coli) toxin RNase activation | AID 504720 | FAM/BHQ RNA-DNA oligo cleavage fluorescence, 5 h | P0AE70 | activation, % at 20 µM | actives 0.32% (n = 350,000); in the data active = activation above about 50%
# FBA Mtb inh: Mtb fructose-bisphosphate aldolase inhibition. P9WQA3. purified M. tuberculosis FBA, fluorescence read-out. inhibition, % at 1 µM. actives 2.3% (n = 360,000). AID 588726; in the data active = inhibition above about 27%;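 also: 0% = vehicle and 100% = reference inhibitor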
# Target sequence (P9WQA3 whole entry, looked up): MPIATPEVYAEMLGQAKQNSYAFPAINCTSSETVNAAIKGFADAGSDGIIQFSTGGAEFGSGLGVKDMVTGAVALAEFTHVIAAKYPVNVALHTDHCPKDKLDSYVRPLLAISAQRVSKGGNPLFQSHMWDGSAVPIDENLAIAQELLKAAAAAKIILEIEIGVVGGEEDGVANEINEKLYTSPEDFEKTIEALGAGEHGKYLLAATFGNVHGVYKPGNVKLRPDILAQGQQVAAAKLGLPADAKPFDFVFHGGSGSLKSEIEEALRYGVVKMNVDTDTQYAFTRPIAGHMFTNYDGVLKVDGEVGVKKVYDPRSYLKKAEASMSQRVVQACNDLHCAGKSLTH
# The depositor's hits bear a star; . = no result shown; + = active, no number. Shown are actives, neighbours in structure and some others; about 4% of the full set was active somewhere. Rule as the data show it, unless noted: active = inhibition above about 30%; inactive = the rest.
SMILES,CCHF vOTU inh,Mtb bLac sens,GDH-TPI counter,MazF activator,FBA Mtb inh
CCCCN(CC)C(=O)c1cc2cc3ccc(Cl)cc3nc2o1,6,29,18,-2,1
CC1(C)CC(=O)C2=C(C1)Nc1ccccc1NC2c1ccc2c(c1)OCO2 (centres undefined),4,-9,41*,-2,0
COc1ccc(-c2nc(C#N)c(NCCCn3ccnc3)o2)cc1OC,-83,-17,12,4,+
CC1(C)CC(=O)C(C=Nc2ccccc2C(=O)O)=C(O)C1,-12,5,42*,1,13
COC(=O)C1=CN(Cc2ccc(F)cc2)C=C(C(=O)OC)C1c1ccc(O)c(OC)c1,-7,0,14,12,6
Cc1ccccc1-c1ccc(C=Nc2c(C)n(C)n(-c3ccccc3)c2=O)o1,18,-5,33*,7,-11
COc1ccc(S[C@]2(C(=O)N3CCCC3)CC(=O)N[C@@H]2c2ccc(OC)cc2)cc1,2,.,.,.,.
OCCN=c1cc(-c2ccccc2)oc2ccc(Cl)cc12,.,71,40*,12,2
Cc1cc(C)c2cc(C#N)c(NCCNC(=O)c3ccncc3)nc2c1,-9,.,.,.,.
COc1ccc(-c2csc(C)n2)cc1OC,-2,5,2,1,-3
COP(N)(=O)C(CC(C)C)NC(=O)OCc1ccccc1 (centres undefined),-11,.,.,.,.
C=CCN1[C@H](C)COc2cc(N3CCCC3)ccc2S1(=O)=O,-7,.,.,.,.
Oc1oc(-c2ccccc2)nc1C=NCc1ccccc1,3,-1,49*,-4,-4
COc1ccc(C2Nc3ccccc3C(=O)N2Cc2ccccc2)cc1OC (centres undefined),-65,1,-1,7,74*
CCCCn1c(N)c(S(=O)(=O)c2ccc(C)cc2)c2nc3ccccc3nc21,-73,49,18,-23,116*
COC(=O)[C@H]1C[C@@]2(C)c3ccccc3N(C(=O)OC(C)(C)C)[C@H]2N1C(=O)OC(C)(C)C,26,.,.,.,.
CC(=O)Nc1ccc(N=Cc2nc(-c3ccc(C)cc3)oc2O)cc1,-5,6,8,245*,-1
CC(C)=CCC/C(C)=C/CNC(=O)C[C@H]1C[C@H](C(=O)N2CCCCC2)[C@@]2(CCc3ccccc3)c3[nH]c4cc(-c5ccco5)ccc4c3CCN2C1=O,.,.,16,75*,7
CCOC(=O)N1CCN(C(=O)C[C@H]2C(=O)N(CCCOC)C3=CCCC[C@@]32C(=O)OCC)CC1,-7,.,.,.,.
Cc1cccn2c(=O)c3cc(C(=O)NCc4cccnc4)c(=N)n(CC4CCCO4)c3nc12 (centres undefined),-208,3,6,10,+
O=C(Nc1ccc(C(F)(F)F)cc1)OC1CC2CC1[C@H]1CCCCN1[C@H]2Cc1ccccc1 (some centres undefined),6,.,.,.,.
CN(C)c1ccc(C=C2C(=O)NC(=O)NC2=O)cc1,15,.,31*,-85,-3
Nc1nonc1-n1nnc(C(=O)N/N=C/c2ccc3c(c2)OCO3)c1CSc1ccccc1,11,-4,4,72*,0
C/C=C(/C)C(=O)O[C@@H]1c2c(ccc3ccc(=O)oc23)O[C@@H]1C(C)(C)OC(=O)/C(C)=C\C,5,-20,7,1,11
CCCCNC(=O)c1c(C)cc(=O)oc1C,-3,-2,33*,-3,5
SMILES,CCHF vOTU inh,Mtb bLac sens,GDH-TPI counter,MazF activator,FBA Mtb inh
COc1ccc(Cl)cc1-n1c(N)c(C(N)=O)sc1=S,.,16,37*,2,1
N#Cc1cccc(-c2ccccc2C(=O)NC2CCCCN(Cc3ccc(Cl)cc3)C2=O)c1 (centres undefined),0,.,.,.,.
O=C(/C=C/c1cccc(O)c1)c1ccc(N2CCOCC2)cc1,11,48,43*,7,-2
CC(=O)Nc1ccc(Nc2cc(C)nc3ccccc23)cc1,1,-7,38*,8,-1
N=C1/C(=C/c2ccc(-c3cccc(C(=O)O)c3)o2)C(=O)N=C2SC(CC(=O)N3CCOCC3)=NN12,11,3,8,-14,-7
Cc1nnc(C)n1/N=C/c1ccc(-c2ccccc2Cl)o1,17,-5,46*,-1,1
C/C(=N\Nc1ccc(C(=O)O)cc1)c1ccc(Br)cc1,13,11,56*,-8,2
C=CCN1C(=O)[C@H](CC(=O)NCCCCc2ccccc2)[C@@]2(C(=O)OCC)CCCC=C12,5,.,.,.,.
O=C1CCCC2=C1C(c1cccnc1)Nc1ccccc1N2 (centres undefined),-4,1,31*,11,-14
O=C(NC1CC1)C1=C[C@@H](c2ccccc2)C[C@@H](OCc2ccc(CO)cc2)O1,-1,-6,0,2,-1
CCOC(=O)CSc1nc2cc(C)ccc2cc1C#N,-7,-5,5,628*,3
